Test results taken from paper PMC4242493, “Sequence specificity incompletely defines the genome-wide occupancy of Myc”.
The full ranking holds about 33,000 sequences; the median of “normalized occupancy” is about 0.075, and the highest 2% start at about 0.095. The sample as a whole holds a higher share of the highest values than the screen did.

These sequences were tested against MaxL homodimer (Homo sapiens, UniProt P61244 1-160) (assay: universal protein-binding microarray (PBM); PBS-based mixture, 10 nM His-tagged protein dimer, 2% milk, 200 ng/uL BSA, 50 ng/uL salmon testes DNA, 0.02% TX-100; detection with Alexa 488 anti-His antibody;; high values mean tight binding). Details: protein: recombinant; tags: C-terminal His-tag (pET21a); chain copies: 2; dsDNA, one strand shown.
Chain of MaxL homodimer (P61244 whole entry): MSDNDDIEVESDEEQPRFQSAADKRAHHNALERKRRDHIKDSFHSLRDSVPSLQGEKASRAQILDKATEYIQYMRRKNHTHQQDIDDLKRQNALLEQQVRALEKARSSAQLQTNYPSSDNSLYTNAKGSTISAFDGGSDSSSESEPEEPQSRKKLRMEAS
Procedure, shortened: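 Each 8-mer received a fluorescence intensity from GenePix 4400A scans of Agilent 4 x 44 K 'all 10-mer' universal arrays. Those arrays had been incubated with His-tagged protein dimer at 10 nM, and the bound protein was marked with a fluorophore-conjugated anti-His antibody at 10 ng/μL. Binding occupancy is the intensity scaled to that of the highest-ranked sequence word.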
Sequence AACACTAC has a binding signal of 0.0726 normalized occupancy.
For CACACACG, the binding signal was 0.0916 normalized occupancy.
AACTAATT showed a binding signal of 0.0744 normalized occupancy.
CAAACAGG showed a binding signal of 0.0747 normalized occupancy.
Work on CACATGAG yielded a binding signal of 0.109 normalized occupancy.
For AGGCGTTC, the binding signal was 0.0755 normalized occupancy.
With AATGAGGA the binding signal was 0.0838 normalized occupancy.
For AAGAAGGC, the binding signal was 0.0751 normalized occupancy.
AATTTTCT gave a binding signal of 0.0797 normalized occupancy.
CATGTGCC showed a binding signal of 0.149 normalized occupancy.
In the case of CATGCATG, the binding signal is reported as 0.121 normalized occupancy.
In the case of ACGCCACG, the binding signal is reported as 0.0993 normalized occupancy.
Work on CGTTATAA yielded a binding signal of 0.079 normalized occupancy.
For ACATTTTG, the binding signal was 0.0837 normalized occupancy.
With CTATGGGC the binding signal was 0.0769 normalized occupancy.
In the case of ACCATGTC, the binding signal is reported as 0.0794 normalized occupancy.
For CCCACCCA, the binding signal was 0.0925 normalized occupancy.
CCAGGGGA gave a binding signal of 0.0742 normalized occupancy.
Sequence AAGTGATA has a binding signal of 0.0795 normalized occupancy.
GAACGTGC showed a binding signal of 0.0931 normalized occupancy.
Work on AGTCACGG yielded a binding signal of 0.0774 normalized occupancy.
For GATTGGGA, the binding signal was 0.076 normalized occupancy.
AATCGAAA was tested, and the binding signal was 0.0785 normalized occupancy.
CGTGGTAA gave a binding signal of 0.096 normalized occupancy.
With AGCGCGCG the binding signal was 0.0841 normalized occupancy.
AGGTGCTC showed a binding signal of 0.0817 normalized occupancy.
Sequence GCCCACGA has a binding signal of 0.0823 normalized occupancy.
For TGCCAGAA, the binding signal was 0.0775 normalized occupancy.
Work on CCATGTCG yielded a binding signal of 0.0843 normalized occupancy.
With ACGGCGTA the binding signal was 0.0728 normalized occupancy.
GATGACAA showed a binding signal of 0.0764 normalized occupancy.
Work on AACGCGTA yielded a binding signal of 0.0792 normalized occupancy.
In the case of CCCGGTAG, the binding signal is reported as 0.0721 normalized occupancy.
For CTGTTATC, the binding signal was 0.078 normalized occupancy.
Work on ATTGATAA yielded a binding signal of 0.0774 normalized occupancy.
With GACGCGAA the binding signal was 0.0735 normalized occupancy.
CAATTTGG was tested, and the binding signal was 0.0724 normalized occupancy.
Sequence AAAGCGTT has a binding signal of 0.0746 normalized occupancy.
AGGCACAG showed a binding signal of 0.075 normalized occupancy.
Work on AATGCAAC yielded a binding signal of 0.0776 normalized occupancy.
For TCATGGCA, the binding signal was 0.0816 normalized occupancy.
GCGTGACA was tested, and the binding signal was 0.103 normalized occupancy.
For ATCGTGTA, the binding signal was 0.0829 normalized occupancy.
With AAAATAGG the binding signal was 0.076 normalized occupancy.
In the case of TACATGTA, the binding signal is reported as 0.0978 normalized occupancy.
With AGGCTTTA the binding signal was 0.0758 normalized occupancy.
In the case of CTAAGAAA, the binding signal is reported as 0.0728 normalized occupancy.
Work on ATGTGAGA yielded a binding signal of 0.0969 normalized occupancy.
ACACATCA showed a binding signal of 0.0839 normalized occupancy.
With AACAATAC the binding signal was 0.076 normalized occupancy.
Work on GTTAGAAA yielded a binding signal of 0.0757 normalized occupancy.
Sequence ATGTGCGA has a binding signal of 0.0863 normalized occupancy.
Sequence GACCACGA has a binding signal of 0.0865 normalized occupancy.
Sequence CATGCTCA has a binding signal of 0.099 normalized occupancy.
With CATGCCCA the binding signal was 0.0953 normalized occupancy.
In the case of AGGTGATA, the binding signal is reported as 0.0839 normalized occupancy.
Sequence ATGTGGGC has a binding signal of 0.0919 normalized occupancy.
In the case of ACTTGACG, the binding signal is reported as 0.0741 normalized occupancy.
With TCGTGTAA the binding signal was 0.0836 normalized occupancy.
With AATGCTAC the binding signal was 0.0772 normalized occupancy.
AACATGAC showed a binding signal of 0.0831 normalized occupancy.
With CGCGTAAC the binding signal was 0.0752 normalized occupancy.
With AATAACAA the binding signal was 0.0746 normalized occupancy.
CATGCTCG was tested, and the binding signal was 0.106 normalized occupancy.
Work on GGCTAGCA yielded a binding signal of 0.0747 normalized occupancy.
Work on CCATGGCC yielded a binding signal of 0.0766 normalized occupancy.
For CAGGTGGC, the binding signal was 0.0954 normalized occupancy.
ATCGTGCA was tested, and the binding signal was 0.0816 normalized occupancy.
Work on CACGAGAG yielded a binding signal of 0.0911 normalized occupancy.
For ACATGAAG, the binding signal was 0.0842 normalized occupancy.
With GGTGATCA the binding signal was 0.0835 normalized occupancy.
For CAACGTCA, the binding signal was 0.0743 normalized occupancy.
With CATGTGAG the binding signal was 0.128 normalized occupancy.
Work on TAGACCTA yielded a binding signal of 0.0731 normalized occupancy.
Sequence ACGTTGAA has a binding signal of 0.083 normalized occupancy.
In the case of GTATTGAC, the binding signal is reported as 0.0759 normalized occupancy.
For GTCGCTGA, the binding signal was 0.0755 normalized occupancy.
Sequence AGAGGCAC has a binding signal of 0.0762 normalized occupancy.
Sequence AGCAGATC has a binding signal of 0.077 normalized occupancy.
Sequence AGCGCCTA has a binding signal of 0.0724 normalized occupancy.
With AAGCACGT the binding signal was 0.102 normalized occupancy.
With CCTCATGC the binding signal was 0.109 normalized occupancy.
ATCGTGAC showed a binding signal of 0.0839 normalized occupancy.
In the case of AACATGTG, the binding signal is reported as 0.184 normalized occupancy.
Sequence TACTTATA has a binding signal of 0.0836 normalized occupancy.
Sequence AAGTGTGC has a binding signal of 0.0869 normalized occupancy.
With ACGCCTCC the binding signal was 0.0771 normalized occupancy.
Work on GAGAACTA yielded a binding signal of 0.0732 normalized occupancy.
In the case of ACATGCGG, the binding signal is reported as 0.129 normalized occupancy.
AACGTACT was tested, and the binding signal was 0.0746 normalized occupancy.
GTCCTCAC was tested, and the binding signal was 0.0765 normalized occupancy.
In the case of GATCACCC, the binding signal is reported as 0.0786 normalized occupancy.
Sequence ATCGTGCC has a binding signal of 0.08 normalized occupancy.
ATACATGA was tested, and the binding signal was 0.0834 normalized occupancy.
